From PubChem
VHR inh abs: inhibitors of human VHR1 phosphatase (DUSP3); inhibition, % at 13.3 µM; recombinant VHR phosphatase, pNPP absorbance; 0.52% of 290,000 active; P51452; in the data active = inhibition above about 50%
TcdB inh: blocks C. difficile toxin B glycohydrolase activity. AID 652162. P18177. inhibition, % at 9.99 µM. 0.24% of 350,000 active. TcdB glycohydrolase enzymatic assay, plate reader; in the data active = inhibition above about 10%
Target sequence (P18177 whole entry, looked up): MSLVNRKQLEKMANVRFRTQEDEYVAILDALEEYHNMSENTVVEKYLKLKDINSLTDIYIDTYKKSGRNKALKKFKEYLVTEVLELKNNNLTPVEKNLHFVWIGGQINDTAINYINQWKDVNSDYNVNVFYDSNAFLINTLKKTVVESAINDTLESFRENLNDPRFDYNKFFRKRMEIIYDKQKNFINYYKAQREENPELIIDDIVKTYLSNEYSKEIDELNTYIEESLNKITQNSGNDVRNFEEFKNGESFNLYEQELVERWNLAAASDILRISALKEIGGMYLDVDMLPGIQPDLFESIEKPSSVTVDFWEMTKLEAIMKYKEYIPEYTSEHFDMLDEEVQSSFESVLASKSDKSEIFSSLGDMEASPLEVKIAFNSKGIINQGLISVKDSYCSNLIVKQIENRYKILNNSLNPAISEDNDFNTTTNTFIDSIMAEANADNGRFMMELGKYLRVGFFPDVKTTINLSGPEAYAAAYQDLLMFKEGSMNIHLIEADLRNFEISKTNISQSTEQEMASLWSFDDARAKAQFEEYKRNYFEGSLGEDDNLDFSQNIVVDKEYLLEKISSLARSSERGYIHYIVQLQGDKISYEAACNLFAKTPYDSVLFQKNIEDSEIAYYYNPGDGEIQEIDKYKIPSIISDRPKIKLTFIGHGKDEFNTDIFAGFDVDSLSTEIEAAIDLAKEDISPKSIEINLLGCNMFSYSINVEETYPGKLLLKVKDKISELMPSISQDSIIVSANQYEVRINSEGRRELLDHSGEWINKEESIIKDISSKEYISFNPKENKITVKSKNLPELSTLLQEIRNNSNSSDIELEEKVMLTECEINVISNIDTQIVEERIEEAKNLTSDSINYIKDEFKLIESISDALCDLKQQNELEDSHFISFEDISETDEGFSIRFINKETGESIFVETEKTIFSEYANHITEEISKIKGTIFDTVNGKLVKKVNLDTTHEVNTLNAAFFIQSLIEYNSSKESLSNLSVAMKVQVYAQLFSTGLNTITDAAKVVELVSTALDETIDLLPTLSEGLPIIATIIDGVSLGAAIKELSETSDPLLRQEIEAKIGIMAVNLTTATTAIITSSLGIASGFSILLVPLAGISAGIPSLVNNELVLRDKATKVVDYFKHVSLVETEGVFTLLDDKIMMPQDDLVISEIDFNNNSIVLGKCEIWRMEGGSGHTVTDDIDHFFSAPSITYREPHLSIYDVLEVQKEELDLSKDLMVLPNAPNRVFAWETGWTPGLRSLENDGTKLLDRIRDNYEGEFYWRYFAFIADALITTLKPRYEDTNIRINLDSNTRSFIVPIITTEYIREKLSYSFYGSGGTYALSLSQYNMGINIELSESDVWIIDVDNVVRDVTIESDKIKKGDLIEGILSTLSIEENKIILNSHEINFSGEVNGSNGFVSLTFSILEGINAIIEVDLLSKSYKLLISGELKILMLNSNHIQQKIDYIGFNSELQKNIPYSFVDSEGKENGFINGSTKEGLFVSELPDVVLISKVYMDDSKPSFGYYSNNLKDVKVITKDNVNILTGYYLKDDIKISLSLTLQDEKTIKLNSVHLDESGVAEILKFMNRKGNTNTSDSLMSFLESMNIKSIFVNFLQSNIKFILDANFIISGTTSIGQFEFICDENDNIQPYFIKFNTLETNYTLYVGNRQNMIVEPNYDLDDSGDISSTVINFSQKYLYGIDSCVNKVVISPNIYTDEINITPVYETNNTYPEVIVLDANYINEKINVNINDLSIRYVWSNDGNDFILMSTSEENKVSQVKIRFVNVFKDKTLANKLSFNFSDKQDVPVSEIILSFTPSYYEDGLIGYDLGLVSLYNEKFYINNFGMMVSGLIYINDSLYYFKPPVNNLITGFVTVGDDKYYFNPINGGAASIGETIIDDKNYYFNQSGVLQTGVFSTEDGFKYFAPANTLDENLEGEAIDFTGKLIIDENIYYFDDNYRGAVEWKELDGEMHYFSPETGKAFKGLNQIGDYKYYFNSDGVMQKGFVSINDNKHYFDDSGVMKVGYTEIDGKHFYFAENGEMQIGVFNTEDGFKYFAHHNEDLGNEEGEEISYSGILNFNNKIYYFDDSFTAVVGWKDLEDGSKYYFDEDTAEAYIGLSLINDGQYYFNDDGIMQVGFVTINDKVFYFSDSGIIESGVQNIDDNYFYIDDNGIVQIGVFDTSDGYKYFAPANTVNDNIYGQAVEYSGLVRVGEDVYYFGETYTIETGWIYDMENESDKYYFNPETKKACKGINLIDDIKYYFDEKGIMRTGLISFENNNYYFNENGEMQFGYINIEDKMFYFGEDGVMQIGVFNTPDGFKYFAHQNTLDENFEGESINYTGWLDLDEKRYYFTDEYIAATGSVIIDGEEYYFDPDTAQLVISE
FadD28 FP inh: M. tuberculosis FadD28 bisubstrate binding inhibition; FadD28 bisubstrate probe binding, fluorescence polarization; inhibition, % at 12.5 µM; 0.22% of 360,000 active; AID 588549; in the data active = inhibition above about 8.5%, passing the limit was not always enough
Mtb BioA inh: inhibitors of Mycobacterium tuberculosis BioA enzyme; purified M. tuberculosis BioA enzyme, plate reader; 0.096% of 360,000 active; inhibition, % at 9.99 µM; in the data active = inhibition above about 40%
MazF activator: activators of E. coli MazEF toxin-antitoxin RNase | FAM/BHQ RNA-DNA oligo cleavage fluorescence, 5 h | activation, % at 20 µM | 0.32% of 350,000 active | AID 504720; in the data active = activation above about 50%
Yp Topo-I inh: Y. pestis Topo-I inhibition via cleavage products. Y. pestis Topo-I cleavage product accumulation, plate reader. activity, % at 10 µM. 0.064% of 360,000 active; in the data active = activity above about 50%, passing the limit was not always enough
A number is an active result; 0 = inactive; ? = inconclusive; - = not tested or not shown. An excerpt weighted towards active compounds, which were near 1% of everything screened.

SMILES	VHR inh abs	TcdB inh	FadD28 FP inh	Mtb BioA inh	MazF activator	Yp Topo-I inh
C[C@@H]1CN([C@@H](C)CO)C(=O)c2cc(C#C[C@@H](C)O)cnc2O[C@H]1CN(C)C(=O)Nc1ccc(C(F)(F)F)cc1	-	-	-	0	-	-
CCOC(=O)c1ccc2ncc(-c3ccccc3)nc2c1	0	25	0	-	0	0
O=C(Nc1nc2ccc(SC(F)F)cc2s1)c1ccc(NS(=O)(=O)c2ccc(F)c(F)c2)cc1	0	0	17.1	0	0	0
O=C(Nc1nccs1)c1c(O)c2cccc3c2n(c1=O)CCC3	56	-	-	-	-	-
CC(Sc1ncnc2sccc12)C(=O)Nc1ccc(C(N)=O)cc1 (stereo not given)	0	0	0	0	54	0
Cc1nc2ccc(C(=O)OCc3ccccc3Br)cc2nc1C	0	0	0	0	60	0
O=C1/C(=C/C=C/c2ccco2)SC(=S)N1NS(=O)(=O)c1ccccc1	0	0	47	0	0	0
CCC(C(=O)NC1CCCC1)N(C(=O)Cn1nnc(-c2ccc(C)o2)n1)c1ccc(F)cc1 (stereo not given)	53	0	0	0	0	0
COc1ccc(N2CCN(C(=O)CN3C(=O)NC4(CCCc5ccccc54)C3=O)CC2)cc1 (stereo not given)	-	0	0	-	0	0
C[C@@H]1CCCCO[C@@H](CN(C)C(=O)NC2CCCCC2)[C@H](C)CN([C@H](C)CO)C(=O)c2cc(NC(=O)NC3CCCCC3)ccc2O1	-	0	-	-	-	-
COc1ccc(S(=O)(=O)Nc2ccc3c(c2)C(=O)N([C@H](C)CO)C[C@H](C)[C@@H](CN(C)S(=O)(=O)c2cccs2)O3)cc1	-	0	0	0	53.9	0
COc1ccc(C2c3c(oc4ccccc4c3=O)C(=O)N2CCCN2CCOCC2)cc1 (stereo not given)	-	-	-	-	0	-
CO[C@@H]1CN(C)C(=O)c2ccc(NC(=O)c3nc4ccccc4s3)cc2OC[C@@H](C)N(Cc2ccccc2)C[C@H]1C	-	0	-	0	-	-
COc1cccc(C#Cc2ccc([C@H]3[C@H]4CN(S(=O)(=O)c5ccccc5C)CC(=O)N4[C@H]3CO)cc2)c1	-	0	-	-	-	-
C[C@@H](NC(=O)[C@@H]1[C@@H](CO)[C@@H]2Cn3c(ccc(-c4ccccc4F)c3=O)[C@H]1N2C)c1ccccc1	-	0	-	0	-	-
O=C(NCCc1ccccc1)[C@H]1N[C@H]2c3ccc(-c4ccccc4)c(=O)n3C[C@H]2[C@@H]1CO	-	0	-	0	-	-
COCCNC(=O)/C(C#N)=C1\N=C(NC(=O)c2ccco2)c2ccccc21	-	0	0	0	0	0
C[C@@H]1CN([C@@H](C)CO)C(=O)c2cc(C#Cc3ccccc3F)cnc2O[C@H]1CN(C)C(=O)c1ccc2c(c1)OCO2	-	0	-	0	-	-
CCN1C(=O)CC(N2CCN(c3ccc(C(=O)c4ccccc4)cc3)CC2)C1=O (stereo not given)	57	-	0	0	0	0
CO[C@H]1CN(C)C(=O)c2ccc(NS(=O)(=O)c3ccccc3C)cc2OC[C@H](C)NC[C@@H]1C	-	0	-	-	-	-
C[C@H]1CN([C@@H](C)CO)C(=O)Cc2cc(NC(=O)Cn3cnnn3)ccc2O[C@H]1CN(C)Cc1ccc2c(c1)OCO2	-	0	-	0	-	-
CCn1c(/C=C/c2c[nH]c3ccccc23)nc2ccccc2c1=O	0	0	0	-	0	0
CN=c1scc(-c2ccccc2F)n1/N=C/c1ccc[nH]1	0	0	0	-	0	0
N#CC(C#N)=Cc1ccc(-c2ccccc2F)o1	0	0	0	-	148.6	0
CN1c2ccc(-c3cccc(C#N)c3)cc2[C@@H]2[C@@H](CCN2C(=O)CC2CC2)[C@H]1CO	-	-	-	0	-	-
SMILES	VHR inh abs	TcdB inh	FadD28 FP inh	Mtb BioA inh	MazF activator	Yp Topo-I inh
N#C/C(=C/c1ccc(O)c(O)c1)c1nc2ccccc2[nH]1	0	0	12	0	0	0
CCc1ccc(N(CC(=O)NCc2ccc3c(c2)OCO3)C(=O)c2csnn2)cc1	52.9	0	0	0	0	0
C[C@@H]1CCCCO[C@@H](CN(C)Cc2ccc3c(c2)OCO3)[C@@H](C)CN([C@H](C)CO)C(=O)c2cc(NC(=O)CCCCCC(=O)Nc3ccccc3N)ccc2O1	-	0	-	-	-	-
Cc1[nH]c2ccccc2c1/C=C/c1nc2ccccc2c(=O)n1-c1ccc([N+](=O)[O-])cc1	0	0	0	-	589	0
O=Cc1ccc2cccnc2n1	0	0	0	-	0	0
CC/C(C)=N/NS(=O)(=O)c1ccc(C)c([N+](=O)[O-])c1	0	0	0	0	122	0
O=C(Cn1nnc(-c2ccc3c(c2)OCO3)n1)Nc1ccccc1C(=O)O	0	0	10.8	0	0	0
O=C(NCCCCNC(=O)c1c(F)c(F)c(F)c(F)c1F)c1c(F)c(F)c(F)c(F)c1F	0	-	0	0	0	0
CCOc1ccccc1-n1c(=S)sc2c(=O)n(-c3ccc(F)cc3)c(SCC(=O)O)nc21	0	19.8	-	0	0	0
O=S(=O)(c1ccccc1)N1CCN=C1SCc1ccccc1	0	10	0	-	0	0
Cc1noc(C)c1S(=O)(=O)Nc1ccc2c(c1)C(=O)N([C@@H](C)CO)C[C@H](C)[C@@H](CN(C)C(=O)Cc1ccccc1)OCCCC[C@H](C)O2	-	0	-	0	-	-
O=C(N[C@H]1C=C[C@H](CC(=O)N2CCc3ccccc3C2)O[C@@H]1CO)C1CCOCC1	-	0	-	-	-	-
CCOC(=O)CSc1nc2c(sc(=S)n2-c2ccccc2)c(=O)n1-c1ccc(OC)cc1OC	52.6	0	0	0	0	0
COCC#Cc1cnc2c(c1)C(=O)N([C@@H](C)CO)C[C@@H](C)[C@@H](CN(C)C(=O)Nc1cccc(F)c1)O2	-	0	-	0	-	-
COc1ccccc1Nc1nc2ccc(C)cc2cc1C#N	0	-	0	0	77.5	0
CCCCOc1ccc(OCCCC)c2c1NC1(N2)C(=O)N(C(C)=O)c2ccccc21	0	-	0	0	105	0
O=C(O)c1ccc(Nc2nc(-c3cccnc3)cs2)cc1	53	0	0	0	0	0
CC(C(=O)O)N1C(=O)/C(=C/C=C/c2ccco2)SC1=S (stereo not given)	0	-	36	0	0	0
C[C@H](CO)N1C[C@H](C)[C@@H](CN(C)C(=O)Nc2ccc3c(c2)OCO3)Oc2ccc(NC(=O)Nc3ccc(C(F)(F)F)cc3)cc2CC1=O	-	0	-	-	-	-
COc1ccc(C)cc1NC(=O)Cn1c(=O)oc2ccccc21	-	0	?	0	0	0
CC(C)C1Nc2ccc(C(=O)O)cc2C2C=CCC21 (stereo not given)	0	0	9.3	-	0	0
O=C(C[C@@H]1CC[C@H]2[C@@H](COC[C@@H](O)CN2C(=O)c2ccc(F)cc2)O1)NC1Cc2ccccc2C1	-	0	-	0	-	-
CCCNC(=O)N[C@H]1C=C[C@H](CC(=O)NCCc2ccccc2)O[C@@H]1CO	-	0	-	0	-	-
Cc1cccc(NC(=O)Cn2c(=O)n(CCC(=O)NC3CCCC3)c(=O)c3ccccc32)c1	0	-	0	0	84	0
COc1ccc(-c2ccc3c(c2)[C@@H]2[C@@H](CCN2C(=O)C2CC2)[C@@H](CO)N3C)cc1	-	0	-	0	-	-
